Results reported in PubChem BioAssay (NCI).
Values joined by “and” are separate entries in the source; they are usually repeats but may differ in a detail not shown here. Equal values may be shown once. The panel holds about 83,000 compounds, 20% with a hit somewhere; the sample as a whole holds those more often.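 How to read the values: 0–100, growth inhibition (40 = 60% inhibited); 0, no net growth; -100 to 0, cell death (-40 = 40% of starting cells died; -100 = all dead).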 Active and inactive are the calls of the source. Rule for the calls: active = growth percent below 10; inactive = the rest.

The compounds below were run on SK-OV-3 ovarian (assay: NCI-60 one-dose screen, 48 h (100 = growth as untreated, 0 = no growth, -100 = all killed)). Details: 10 µM unless noted.
In the case of `N#CC(C#N)=Cc1cccc(F)c1`, the growth is reported as 105% (inactive). `CN(C)c1ccc(C=C2C(=O)NC(=O)NC2=O)cc1` was tested, and the growth was 109% (inactive). With `[N-]=[N+]=CC(=O)CCC(=O)C=[N+]=[N-]` the growth was 109% (inactive). With `CC1=C2[C@H]3OC(=O)[C@@H](C)[C@@H]3CC[C@@]2(C)C=CC1=O` the growth was 122% (inactive). `O=[N+]([O-])c1ccc2scc3c4ccccc4nc-3c2c1` was tested, and the growth was 45.8% (inactive). `Cc1cc(NC(=O)NCCCOc2ccc(N3C(N)=NC(N)=NC3(C)C)cc2Cl)ccc1S(=O)(=O)F` was tested, and the growth was 65.3% (inactive). With `Nc1c(Cl)c(Cl)nc(C(=O)O)c1Cl` the growth was 99.9% (inactive). `Cn1cc(C(=O)C[n+]2ccccc2)c2ccccc21` was tested, and the growth was 101% (inactive). `Nc1nc(=S)nc(N)[nH]1` was tested, and the growth was 102% (inactive). In the case of `C[C@]12CCC(=O)C[C@@H]1CC[C@@H]1[C@@H]2CC[C@]2(C)[C@@H](OC(=O)N(CCCl)N=O)CC[C@@H]12`, the growth is reported as 16.1% (inactive). In the case of `NC1CN2CCC1CC2` (configuration not stated), the growth is reported as 97.4% (inactive). In the case of `O=C(O)C1C(C(=O)O)C2(Cl)C(Cl)=C(Cl)C1(Cl)C2(Cl)Cl` (configuration not stated), the growth is reported as 103% (inactive) and 107% (inactive). `O=C1NC(=O)C(=C/C=C/c2ccccc2)C(=O)N1` was tested, and the growth was 62.9% (inactive). With `c1ccc(CCN2CCCCC2)nc1` the growth was 99.2% (inactive). `O=[N+]([O-])c1cc(Br)c(O)c(Br)c1` was tested, and the growth was 103% (inactive). In the case of `Cc1cc(Br)c([N+](=O)[O-])cc1[N+](=O)[O-]`, the growth is reported as 104% (inactive). With `C[C@]12CC[C@@H](OC(=O)N(CCCl)N=O)C[C@@H]1CC[C@@H]1[C@@H]2CC[C@]2(C)C(=O)CC[C@@H]12` the growth was 21.2% (inactive).
